# The entries come from a sample that favours hits as a whole.
# Pf Dd2 inh = qHTS Primary assay for Inhibitors of Plasmodium falciparum Dd2 growth in vitro; P. falciparum Dd2 growth, SYBR Green, 72 h; Potency, µM (top dose mostly 28.9 µM), for the others: at the highest dose activity, negative = inhibition, most hits filed as inhibitors; hit rate 4.3% among 120,000; active means well fitted inhibition curve with a large enough effect;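 further: plate controls were DMSO vehicle for no effect and reference drug for full effect; nearly all actives have a fitted effect of over 65% in size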
#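 Readout: SYBR Green fluorescence, 485 nm excitation, 535 nm emission, after ~16 h lysis at 37C. Before that, Dd2-infected red cells (2.5% hematocrit) grew 72 h with compound, 29 uM top final concentration.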
# * = called active by the depositor; i = inactive; [ ] = remark or other dose. Potency means the concentration at half of the fitted maximal effect.
SMILES,Pf Dd2 inh
COC(=O)c1ccc2nc(CO[C@H]3CN(Cc4ccc5c(c4)OCO5)C[C@H]3F)[nH]c2c1,8.9µM*
O=C(N1CCN([S+](=O)([O-])c2ccccc2)CC1)N1CC2CC(C1)[C@H]1CCCC(=O)N1C2 (stereo partly drawn),i
COc1cccc(-c2cc3c(=O)n(CCNC(=O)c4ccoc4)ccn3n2)c1,-6%
CCc1cnc(N)nc1N1CCN(c2cnccn2)CC1,-14%
COc1ccc(-c2noc(N3CCC(C(=O)N4CCN(c5cccc(C)c5C)CC4)CC3)n2)cc1,32%
Cc1sc2ccn(C)c(=O)c2c1C(=O)NC1CCN(Cc2ccccc2)CC1,-4%
CCCN1CCN(C(=O)Cn2c(-c3cccs3)cc3cc(F)ccc32)CC1,-18%
OCc1cccc(-c2ccc3ncc(Nc4cccnc4)n3n2)c1,-4%[44.1 µM]
Cc1ccc(CNC(=O)N2CCc3nnc(C4CC4)n3CC2)cc1,-20%
CCOc1ccccc1C(=O)N1CCC[C@H]1c1nc(-c2ccc(C)cc2)no1,i
CNC(=O)[C@@H]1CN(S(=O)(=O)c2cnc[nH]2)C[C@H]1c1nc(C)no1,9%
Cc1ccc(OCC(=O)NCC2CCCCC(=O)N2)cc1 (stereo not drawn),5%
Cc1ccc(CNC(=O)c2ccc(NC(=O)c3cc4c(=O)[nH]c(C)cn4n3)cc2)cc1,4µM*
Cc1ccc(S(N)(=O)=O)cc1C(=O)N1CCN(c2ccccc2)C(=O)C1,-9%
CCc1ccc(C2=CC(c3cccc(OC)c3OC)n3c(nc4ccccc43)N2)cc1 (stereo not drawn),8.9µM*
Cc1ccc(C#N)c(N2CCN(C3CCCC3)C(CCO)C2)n1 (stereo not drawn),-20%
O=C(NCc1cccc(Cl)c1)C(=O)Nc1ccc2nc3n(c(=O)c2c1)CCCCC3,29%
CCN1C(=O)C(CC(=O)NCc2ccccc2)Sc2ncccc21 (stereo not drawn),-11%
CN1C[C@@H](NC(=O)c2cnccn2)C[C@H]1c1nc(-c2ccc(OC(F)(F)F)cc2)no1,14µM*
O=C(c1cc2ccc3cccnc3c2[nH]1)N1CCN(c2cccc(C(F)(F)F)c2)CC1,i
O=C(Cn1ncc2c3ccccc3n(Cc3cccc(Cl)c3)c2c1=O)NCCCc1ccccc1,-6%
COC1C(=O)N(C2CCN(Cc3ccc(F)cc3F)CC2)C12CCOCC2 (stereo not drawn),-8%
C=CCn1cc2c3c(cccc31)[C@H](CC(C)C)N[C@H](C(=O)NCc1ccccc1OC)C2,-9%[44.1 µM]
COc1cccc(CN2CCCC(N3CCN(c4cccc(C(F)(F)F)c4)CC3)C2)c1O (stereo not drawn),0.4µM*
CCCn1c(C)cnc1CC1CCN(C(=O)c2c(C)noc2C)CC1,-2%
SMILES,Pf Dd2 inh
O=C(NCCOc1ccccc1)[C@@H]1C[C@@H](c2ccc(F)cc2)N([S+](=O)([O-])c2ccccc2)C1,i
Cc1cccc(-c2noc([C@@H]3Cc4nc[nH]c4CN3C(=O)Nc3cccc(F)c3)n2)c1,13µM*
CC(=O)Nc1ccc(CNC[C@H]2Cn3c(-c4ccc(F)cc4)cnc3CO2)cc1,-41%[44.1 µM]
Cc1cccc(NC(=O)N2CCC(CC(=O)NC3CC3)C2)c1 (stereo not drawn),-20%
CN1CCC(N2CCC[C@@H](O)[C@H](NC(=O)c3ccc(OCC(N)=O)cc3)C2)CC1,-3%[44.1 µM]
CC(C)C(=O)N1CCC2(CCC(=O)N(CC3CC3)CC2)CC1,-7%
OC(c1nc(Nc2ccc(Oc3ccccc3)cc2)n[nH]1)C1CC1 (stereo not drawn),-19%[44.1 µM]
O=C(NCCc1noc(C2CC2)n1)c1cccs1,39%
Cc1noc(C)c1S(=O)(=O)N1CCCOCCNC(=O)[C@@H]2CCCC[C@@H]21,1%
CN(C)C(=O)N1CCC(C(=O)N2CC(=O)N(C3CCCCC3)CC(OCc3ccncc3)C2)CC1 (stereo not drawn),-30%
Cc1cccc(-n2c(-c3ccco3)nc3c(cnn3-c3ccc(F)cc3)c2=O)c1,i
Cc1ccc(-c2cc(N3CCCN(C(=O)c4ccsc4)CC3)n[nH]2)cc1C,i
N#Cc1ccccc1Cn1nnc2c(=O)[nH]c(C3CCCN(S(=O)(=O)c4ccc(F)cc4)C3)nc21 (stereo not drawn),i
COc1ccccc1CNC(=O)C1CCN(c2nnc(C)c3c(C)n(-c4ccccc4)nc23)CC1,-4%
Cn1nnnc1SCCCNCc1cccc(OCc2ccc(F)cc2)c1,5.6µM*
COc1cc(CNCCSc2nnnn2C)ccc1OCc1ccc(F)cc1,i
COC(=O)c1c(NC(=O)c2ccc(S(=O)(=O)N3CCCC(C)C3)cc2)sc2c1CCN(C(C)C)C2 (stereo not drawn),8.9µM*
Cc1ccc(NC(=O)CCn2nc(C)c3c(C)n(-c4ccccc4)nc3c2=O)cc1Cl,-12%
CCCCCC(=O)Nc1nc2c(s1)C[C@@H]1[C@](C)(CO)[C@H](O)CC[C@@]1(C)[C@@H]2CC(=O)N(C)Cc1ccccc1,i
CNC(=O)[C@@H](c1ccccc1)N1CCC[C@H]1C(=O)NCC1CC1,-15%[44.1 µM]
Cn1ncc(N2CCC(C(=O)NCC3CC3)C2)cc1=O (stereo not drawn),i
COCC(=O)N[C@@H]1CN(Cc2cccc(F)c2F)C[C@H]1CO,-15%
OCC1CN(C2CCC2)CC12CCN(Cc1ccc(F)cc1)CC2 (stereo not drawn),13µM*
O=C(NCCOc1ccccc1)c1cnc2n1CCN(Cc1ccc3[nH]ccc3c1)CC2,13µM*
CCOCCN1C(=O)NC(c2ccccc2)C2=C1COC2=O (stereo not drawn),-4%
SMILES,Pf Dd2 inh
Cc1cc(N)c(-n2cc3c(c2-c2ccc(Br)cc2)c(=O)n(C)c(=O)n3C)cc1C,-18%
CC(Oc1ccccc1)C(=O)N1CCC(n2cc(-c3nc(C(C)C)no3)nn2)CC1 (stereo not drawn),-21%
COc1ccc(CCN2C(=O)N(c3ccccc3)C(=O)C2CC(=O)Nc2ccccc2)cc1 (stereo not drawn),i
O=C(CSc1nc2c([nH]c3ccccc32)c(=O)n1-c1ccccc1)Nc1ccc2c(c1)OCO2,11µM*
COc1cccc(CNC(=O)c2ccc(CSc3nc4ccncc4n3Cc3cccc(C)c3)cc2)c1,3.2µM*
Cc1ccc(CN2CCCOCCNC(=O)[C@@H]3CCCC[C@@H]32)s1,5µM*
Cc1ccc(C)c(CN2C(=O)c3ccccc3Sc3ccc(C(=O)NCc4ccco4)cc32)c1,11µM*
O=C(Nc1ccc2c(c1)OCCO2)N1CCCC(Cc2noc(-c3ccncc3)n2)C1 (stereo not drawn),i
COCCN1CCCC2(CCN(C(=O)c3ncoc3C3CC3)C2)C1=O (stereo not drawn),-7%
CC(C)N1C[C@H](O)C[C@H]1c1nnc2n1CCN(C(=O)c1ccc3ncccc3c1)CC2,12%
COCCOc1ccc(-c2ccnc(OC)c2C#N)cc1,-24%
CN1CCN(C(=O)C2CCC(=O)N(Cc3cccc(C(F)(F)F)c3)C2)CC1=O (stereo not drawn),-7%
CC(C)C(=O)NCc1ccc(C(=O)N2CCC3(CCNCC3)CC2)cc1,-15%
Cc1ccc(C2(C(=O)NC(C)c3cnc(-c4ccncc4)nc3C)CC2)cc1 (stereo not drawn),-7%
CCN(CC)CCCNC(=O)Cc1csc2nc(-c3ccc(Cl)cc3)cn12,8.9µM*
